Laboratory results taken from PubChem BioAssay AID1159580 (chemical genetic matrix, 2015).
“And” between values parts separate entries of the source, which are not always exact repeats. Equal entries are not always repeated. The whole screen tested about 5,500 compounds, of which about 2,000 (36%) were called active. Inconclusive results (about 18%) are left out. Rule as the data show it: active = normalized growth mostly below about 0.91 (no sharp cut-off); inconclusive = no clear call, values can overlap the other calls; inactive = mostly above about 0.92. Some of the results follow.

Experiment: chemical genetic growth profiling, strain panel (AID 1159580);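 also: tested at 20 µM; growth read once vehicle control cultures reached saturation at 30 °C; 1 = growth at the plate median or of vehicle wells; lower values mean less growth of the strain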
Conditions: S. cerevisiae deletion strains, growth OD

Measured: normalized growth

Nc1ncn([C@@H]2O[C@H](CO)[C@@H](O)[C@H]2O)c(=O)n1
inactive: locus YAL021C, strain ccr4, stronger effect = lower value 1.01 | locus YAL026C, strain drs2, stronger effect = lower value 0.998 | locus YAL030W, strain snc1, stronger effect = lower value 0.996 | locus YBL061C, strain skt5, stronger effect = lower value 0.987 | locus YBR009C, strain hhf1, stronger effect = lower value 0.992 | locus YBR021W, strain FUR4, stronger effect = lower value 0.999 | locus YBR023C, strain chs3, stronger effect = lower value 1 | locus YBR171W, strain sec66, stronger effect = lower value 0.962 | locus YBR229C, strain ROT2, stronger effect = lower value 1.01 | locus YBR231C, strain swc5, stronger effect = lower value 0.973 | locus YBR279W, strain paf1, stronger effect = lower value 0.995 | locus YCL011C, strain gbp2, stronger effect = lower value 1.01 | locus YCL016C, strain dcc1, stronger effect = lower value 0.987 | locus YCL029C, strain bik1, stronger effect = lower value 1 | locus YCL061C, strain MRC1, stronger effect = lower value 0.989 | locus YCL069W, strain vba3, stronger effect = lower value 0.979 | locus YCR088W, strain abp1, stronger effect = lower value 0.996 | locus YDL005C, strain med2, stronger effect = lower value 0.972 | locus YDL035C, strain GPR1, stronger effect = lower value 1.02 | locus YDL040C, strain nat1, stronger effect = lower value 0.981 | locus YDL074C, strain BRE1, stronger effect = lower value 1.03 | locus YDL101C, strain DUN1, stronger effect = lower value 1.01 | locus YDL134C, strain PPH21, stronger effect = lower value 1.01 | locus YDL185W, strain tfp1, stronger effect = lower value 0.99 | locus YDL192W, strain arf1, stronger effect = lower value 0.994 | locus YDR001C, strain nth1, stronger effect = lower value 0.984 | locus YDR069C, strain doa4, stronger effect = lower value 0.976 | locus YDR101C, strain arx1, stronger effect = lower value 0.996 | locus YDR137W, strain rgp1, stronger effect = lower value 1 | locus YDR159W, strain sac3, stronger effect = lower value 1 | locus YDR162C, strain NBP2, stronger effect = lower value 1.01 | locus YDR195W, strain ref2 0.91 | locus YDR297W, strain sur2, stronger effect = lower value 0.993 | locus YDR318W, strain mcm21, stronger effect = lower value 0.999 | locus YDR334W, strain swr1, stronger effect = lower value 0.989 | locus YDR335W, strain msn5, stronger effect = lower value 0.98 | locus YDR388W, stronger effect = lower value 0.997 | locus YDR392W, strain spt3, stronger effect = lower value 1.02 | locus YDR502C, strain sam2, stronger effect = lower value 1.01 | locus YEL003W, strain gim4, stronger effect = lower value 0.982 | locus YEL037C, strain rad23, stronger effect = lower value 0.992 | locus YEL061C, strain CIN8 (second series), stronger effect = lower value 0.986 | locus YEL061C, strain CIN8, stronger effect = lower value 1.01 | locus YER015W, strain faa2, stronger effect = lower value 0.99 | locus YER016W, strain bim1, stronger effect = lower value 1.01 | locus YER110C, stronger effect = lower value 1.01 | locus YER111C, strain swi4, stronger effect = lower value 0.959 | locus YER155C, strain BEM2 (second series), stronger effect = lower value 0.978 | locus YER155C, strain BEM2, stronger effect = lower value 1.01 | locus YER167W, strain BCK2, stronger effect = lower value 0.996 | locus YFR010W, strain ubp6, stronger effect = lower value 0.983 | locus YGL078C, strain dbp3, stronger effect = lower value 0.992 | locus YGL086W, strain mad1, stronger effect = lower value 1 | locus YGL167C, strain pmr1, stronger effect = lower value 0.987 | locus YGL173C, strain kem1, stronger effect = lower value 0.971 | locus YGL227W, strain vid30, stronger effect = lower value 0.983 | locus YGL240W, strain doc1, stronger effect = lower value 0.951 | locus YGL248W, strain PDE1, stronger effect = lower value 1.02 | locus YGL253W, strain hxk2, stronger effect = lower value 0.989 | locus YGR078C, strain PAC10, stronger effect = lower value 1.03 | locus YGR135W, strain pre9, stronger effect = lower value 0.99 | locus YGR229C, strain SMI1, stronger effect = lower value 1.02 | locus YGR252W, strain gcn5, stronger effect = lower value 0.962 | locus YHR013C, strain ard1, stronger effect = lower value 0.979 | locus YHR027C, strain rpn1, stronger effect = lower value 0.994 | locus YHR030C, strain SLT2, stronger effect = lower value 1.01 and 0.98 | locus YHR079C, strain IRE1 (second series), stronger effect = lower value 0.989 | locus YHR079C, strain IRE1, stronger effect = lower value 0.997 | locus YHR094C, strain hxt1, stronger effect = lower value 0.987 | locus YHR129C, strain ARP1, stronger effect = lower value 1.01 | locus YHR142W, strain chs7, stronger effect = lower value 0.974 | locus YHR200W, strain rpn10, stronger effect = lower value 0.993 | locus YIL066C, strain RNR3, stronger effect = lower value 1.02 | locus YIL073C, strain SPO22, stronger effect = lower value 0.973 | locus YIL125W, strain kgd1, stronger effect = lower value 0.997 | locus YIR030C, strain dcg1, stronger effect = lower value 1 | locus YJL092W, strain hpr5, stronger effect = lower value 0.984 | locus YJL095W, strain BCK1 (second series), stronger effect = lower value 0.972 | locus YJL095W, strain BCK1, stronger effect = lower value 1.03 and 0.98 | locus YJL115W, strain asf1, stronger effect = lower value 0.97 | locus YJL129C, strain trk1, stronger effect = lower value 0.966 | locus YJL134W, strain LCB3, stronger effect = lower value 1 | locus YJL154C, strain vps35, stronger effect = lower value 0.981 | locus YJL164C, strain tpk1, stronger effect = lower value 0.996 | locus YJL166W, strain qcr8, stronger effect = lower value 0.973 | locus YJL168C, strain set2, stronger effect = lower value 0.995 | locus YJL187C, strain SWE1 (second series), stronger effect = lower value 1.03 | locus YJL187C, strain SWE1, stronger effect = lower value 0.983 | locus YJR043C, strain POL32, stronger effect = lower value 1.01
